# According to PubChem BioAssay (NCATS):
# Inconclusive results are not listed. Values without a mark were called inactive. The source made the active and inactive calls. Calls follow the shape of the dose curve; as a rule, active = well fitted inhibition curve with a large enough effect; inconclusive = small, poorly fitted or top-dose-only effect; inactive = flat fitted curve, though single readings scatter.
# Molecular target: Phospholipid hydroperoxide glutathione peroxidase GPX4 (Homo sapiens) (UniProt P36969)
# Test: Primary qHTS Assay for Inhibitors of Recombinant Selenoprotein Glutathione Peroxidase 4 (GPX4) (AID 1845192); also: nearly all actives have a fitted effect of over 65% in size
# Details: recombinant GPX4, GR-coupled NADPH fluorescence, 15 min; series mostly up to 27.8 µM; activity change, negative = inhibition: at the top concentration
# Method in brief: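 Steps: GPX4 plus compound, 30 min RT; add GR/GSH/NADPH master mix; start with cumene hydroperoxide; read 340/450 nm fluorescence at 0 and 15 min. Finals were 200 nM GPX4, 1 mM GSH, 0.5 mM CHP, 0.5 mM NADPH, 100 nM GR.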
# % is scaled to controls: 0 for no effect and ±100 for the full control effect.
# Chain of Phospholipid hydroperoxide glutathione peroxidase GPX4 (Homo sapiens) (P36969 whole entry, looked up): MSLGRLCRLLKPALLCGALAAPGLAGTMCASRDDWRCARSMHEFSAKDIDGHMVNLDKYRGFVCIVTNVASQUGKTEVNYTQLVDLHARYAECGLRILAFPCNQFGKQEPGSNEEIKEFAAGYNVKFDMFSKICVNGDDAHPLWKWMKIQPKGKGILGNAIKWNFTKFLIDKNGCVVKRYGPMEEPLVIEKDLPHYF
SMILES,"activity change, negative = inhibition",Potency,outcome
CC1(C)CC[C@]2(C(=O)O)[C@H](O)C[C@]3(C)C(=CCC4[C@@]5(C)CC[C@H](O[C@@H]6OC[C@@H](O)[C@H](O)[C@H]6O)[C@@](C)(C(=O)O)C5CC[C@]43C)[C@@H]2C1 (some centres undefined),0.0375% [at 15.3 µM],,
CCC(CC)CC1(C(=O)Nc2ccccc2SC(=O)C(C)C)CCCCC1,,inactive,
COc1cc(CO)ccc1O[C@@H]1O[C@H](CO)[C@@H](O)[C@H](O)[C@H]1O,-4.16%,,
COc1cc(C2CC(=O)Nc3c2cc(Br)c2ccccc32)cc(OC)c1OC (centres undefined),0.948% [at 50 µM],,
CC1(C)CC[C@]2(C(=O)O[C@@H]3O[C@H](CO)[C@@H](O)[C@H](O)[C@H]3O)CC[C@]3(C)C(=CCC4[C@@]5(C)C[C@@H](O)[C@H](O)[C@@](C)(CO)C5[C@H](O)C[C@]43C)C2C1 (some centres undefined),-10.9% [at 15.3 µM],,
CC(C)(OC1OC(CO)C(O)C(O)C1O)C1CCC(O)(CO)C2CC(=O)C(C)(O)C2C1 (centres undefined),,,inactive
CC(=O)OC/C(=C/C(=O)O)CC[C@@H]1C(C)=CC(=O)[C@@H]2C(C)(C)CCC[C@@]12C,,,inactive
C[C@@H]1O[C@@H](O[C@@H]2\C=C/C=C\C=C/C=C\C[C@H](C)OC(=O)/C=C\[C@H]3O[C@@H]3C[C@H](O)C[C@]3(O)C[C@@H](O)[C@@H](C(=O)O)[C@H](C2)O3)[C@H](O)[C@H](N)[C@@H]1O,1.12%,,
CC(=O)OC1C(CO)OC(O[C@H]2[C@H](OC(=O)[C@]34CCC(C)(C)C[C@H]3C3=CCC5[C@@]6(C)CC[C@H](O[C@@H]7O[C@H](C(=O)O)[C@@H](O)[C@H](O[C@@H]8OC[C@@H](O)[C@H](O)[C@H]8O)[C@H]7O[C@@H]7O[C@H](CO)[C@H](O)[C@H](O)[C@H]7O)[C@@](C)(C=O)C6CC[C@@]5(C)[C@]3(C)C[C@H]4O)O[C@H](C)[C@H](OC3OC(C)C(OC4OCC(O)C(O)C4O)C(O)C3O)[C@@H]2O)C(O)C1O (some centres undefined),2.95% [at 9.73 µM],,
O=C(/C=C/c1ccc(O)cc1)OC[C@H]1O[C@@H](O/C(=C\c2ccccc2)C(=O)O)[C@H](O)[C@@H](O)[C@@H]1O,,,inactive
CC(C)(O)c1ccc2c(c1)C(=O)C[C@H]1[C@](C)(C(=O)O)CCC[C@]21C,-2.89%,,
O=C(O)c1cc(O[C@@H]2O[C@H](CO)[C@@H](O)[C@H](O)[C@H]2O)ccc1O,-8.84%,,
C/C=C1/C[N+](C)([O-])C2Cc3c([nH]c4ccccc34)C(=O)CC1C2C(=O)OC (centres undefined),-10.9%,,
COc1cc(Cc2cnc(N)nc2N)c(C(C)C)cc1OC,,,inactive [at 50 µM]
CC1(CO)CC(O)C2(C)CCC3(C)C(=CCC4C5(C=O)CCC(OC6OC(C(=O)O)C(O)C(O)C6OC6OC(C(=O)O)C(O)C(O)C6O)C(C)(C)C5CCC43C)C2C1 (centres undefined),-5.77% [at 15.3 µM],,
CC(/C=C/C=C(\C)C(=O)O[C@@H]1O[C@H](CO[C@@H]2O[C@H](CO)[C@@H](O)[C@H](O)[C@H]2O)[C@@H](O)[C@H](O)[C@H]1O)=C\C=C\C=C(C)\C=C\C=C(/C)C(=O)O[C@@H]1C[C@](O)(C(=O)O)C[C@@H](O)[C@H]1OC(=O)/C=C/c1ccc(O)c(O)c1,-13.2% [at 15.3 µM],,
CC1CCC2(C(=O)O)CCC3(C)C(=CCC4C5(C)CCC(O)C(C)(C(=O)O)C5CCC43C)C2C1(C)O (centres undefined),,,inactive
Cc1nc2cc(-c3cc(F)cc(C#N)c3)ccc2s1,12.4% [at 50 µM],,
C=C1[C@H]2CCC3[C@]4(C)CCC[C@@](C)(C(=O)O)C4CC[C@]3(C2)[C@H]1OC(C)=O (some centres undefined),-13.2%,,
COC(=O)C1=COC(O[C@@H]2O[C@H](CO)[C@@H](O)[C@H](O)[C@H]2O)[C@@H]2[C@@](C)(O)[C@@H](OC(=O)/C=C/c3ccccc3)C[C@]12O (some centres undefined),-5.93%,,

SMILES,"activity change, negative = inhibition",Potency,outcome
COC1OC(=O)C2=C1C1(C)CCCC(C)(C)C1CC2O (centres undefined),-3.04% [at 50 µM],,
COc1cc(-c2ccc(O)cc2)c(OC)c(O)c1C1=CC(=O)OC1CC(=O)O (centres undefined),-13.2%,,
COc1cc(/C=C/C(=O)O[C@H]2[C@@H]3C=CO[C@@H](O[C@@H]4O[C@H](CO)[C@@H](O)[C@H](O)[C@H]4O)[C@@H]3[C@@]3(CO)O[C@@H]23)ccc1O,4.44%,,
CC(C)(O)/C=C/C(=O)[C@](C)(O)[C@H]1[C@H](O)C[C@@]2(C)[C@@H]3CC=C4[C@@H](C=C(O[C@@H]5O[C@H](CO)[C@@H](O)[C@H](O)[C@H]5O)C(=O)C4(C)C)[C@]3(C)C(=O)C[C@]12C,0.265% [at 15.3 µM],,
CNc1nc(Cc2ccccc2)nc2c1CCNC[C@@H]2C,-10.2% [at 50 µM],,
O=C(c1ccc(Cl)c([N+](=O)[O-])c1)N1CCN(c2ccccc2F)CC1,13.7% [at 50 µM],,
Cc1ccc([C@@H]2CC=C(C(=O)O)[C@H](c3ccc(C(C)(C)C)cc3)N2S(=O)(=O)c2ccc(C)cc2)cc1,-16.3% [at 50 µM],,
C[C@@H]1O[C@@H](O[C@H]2[C@@H]3C=CO[C@@H](O[C@@H]4O[C@H](CO)[C@@H](O)[C@H](O)[C@H]4O)[C@@H]3[C@@]3(CO)O[C@@H]23)[C@H](OC(=O)/C=C/c2ccc(O)cc2)[C@H](O)[C@H]1O,2.46% [at 15.3 µM],,
C=C(C(=O)O)C1CC(O)C2(C)CCCC(C)(O)C2C1 (centres undefined),-3.19% [at 50 µM],,
CC1=C2C[C@H]3OC(=O)[C@H](O)[C@@]4(O)[C@@H](C)[C@@H](O)[C@H](O)C([C@@]2(C)[C@H](O)[C@@H](O)C1)[C@@]34C (some centres undefined),,,inactive
C[C@@H]1O[C@@H](O[C@H]2[C@@H]3C=CO[C@@H](O[C@@H]4O[C@H](CO)[C@@H](O)[C@H](O)[C@H]4O)[C@@H]3[C@@]3(CO)O[C@@H]23)[C@H](O)[C@H](O)[C@H]1OC(=O)/C=C/c1ccc(O)cc1,0.538% [at 15.3 µM],,
COc1ccc(CC(=O)NCc2ccccc2-c2ccccc2C(=O)NCCc2cccnc2)cc1,0.206% [at 50 µM],,
CC1(C)CC[C@]2(C(=O)O)CC[C@]3(C)C(=CCC4[C@@]5(C)C[C@@H](O)[C@H](O)[C@@](C)(CO)C5[C@H](O)C[C@]43C)[C@@H]2C1 (some centres undefined),,,inactive
CC1(C)CCC[C@@]2(C)[C@H]1[C@H](O)C=C(CO)[C@]2(O)CO,-8.22% [at 50 µM],,
Cc1occc(=O)c1O[C@@H]1O[C@H](CO)[C@@H](O)[C@H](O)[C@H]1O,1.61% [at 50 µM],,
CC(C(=O)Nc1cc(C#N)ccc1CCCC(=O)O)c1ccc(F)c2ccccc12 (centres undefined),3.77% [at 50 µM],,
CC(=O)OC(C)(C)/C=C/C(=O)[C@](C)(O)C1[C@H](O)C[C@@]2(C)[C@@H]3CC=C4[C@@H](C[C@H](O[C@@H]5O[C@H](CO)[C@@H](O)[C@H](O)[C@H]5O)C(=O)C4(C)C)[C@]3(C)C(=O)C[C@]12C (some centres undefined),,,inactive [at 15.3 µM]
CC(C)=CCC[C@](C)(O[C@@H]1O[C@H](CO[C@@H]2O[C@@H](CO)[C@H](O)[C@H]2O[C@@H]2OC[C@@H](O)[C@H](O)[C@H]2O)[C@@H](O)[C@H](O)[C@H]1O)[C@H]1CC[C@]2(C)[C@@H]1[C@H](O)CC1[C@@]3(C)CC[C@H](O[C@@H]4O[C@H](CO)[C@@H](O)[C@H](O)[C@H]4O[C@@H]4O[C@H](CO)[C@@H](O)[C@H](O)[C@H]4O)C(C)(C)C3CC[C@]12C (some centres undefined),,,inactive [at 9.73 µM]
C=C1C[C@]23C[C@@]1(O)CC[C@H]2[C@@]12C=C[C@H](O)[C@@](C)(C(=O)O1)[C@H]2[C@@H]3C(=O)O,,,inactive
